A number with no mark means an inactive call. Active and inactive are the calls of the source. Unless noted, calls come from the whole dose curve; as a rule, active = well fitted activation curve with a large enough effect in the repeat runs; inconclusive = weak or mixed curves; inactive = flat fitted curve, though single readings scatter.
Target: KiSS-1 receptor (Homo sapiens) (UniProt Q969F8)
Test: Human kisspeptin (KISS1R) small molecule agonists, calcium flux assay in KISS1R-HEK293 cells (AID 1920064)
Settings: KISS1R-HEK293, calcium flux fluorescence, agonist; series mostly up to 76.8 µM
In short: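 Kinetic calcium assay, 1 s sampling over 3 min at Ex/Em 480/540, in HEK293 cells engineered with human KISS1R; compounds delivered in DMSO after 1 h dye loading.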
% is set by controls: 0 for no effect and ±100 for the full control effect.

Sequence of KiSS-1 receptor (Homo sapiens) (Q969F8 whole entry, looked up): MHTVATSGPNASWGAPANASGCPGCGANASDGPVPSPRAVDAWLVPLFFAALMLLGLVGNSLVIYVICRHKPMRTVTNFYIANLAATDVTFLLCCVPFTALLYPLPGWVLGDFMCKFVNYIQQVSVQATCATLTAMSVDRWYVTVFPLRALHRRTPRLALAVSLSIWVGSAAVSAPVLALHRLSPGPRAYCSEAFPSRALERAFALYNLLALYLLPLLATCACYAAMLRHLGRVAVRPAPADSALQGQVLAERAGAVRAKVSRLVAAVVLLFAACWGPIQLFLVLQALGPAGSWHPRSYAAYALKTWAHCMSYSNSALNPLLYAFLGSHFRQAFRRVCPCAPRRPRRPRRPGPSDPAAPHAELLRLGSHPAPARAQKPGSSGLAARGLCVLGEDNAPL

Compound	activation	outcome
C=CC(=C)CC/C=C(\C)CCC=C(C)C	5.69% [at 15.8 µM]	–
C[C@H](CCC(=O)O)[C@H]1CC[C@H]2[C@@H]3[C@H](O)C[C@@H]4C[C@H](O)CC[C@]4(C)[C@H]3C[C@H](O)[C@]12C	–	inactive
CC(C)C[P+](C)(CC(C)C)CC(C)C	–	inactive
CCCCCCCCCCCCCCCCCCN(C)C	–	inactive
CCOC(=O)O[C@H](C)OC(=O)c1ccc2c(c1)cc(C(=O)NC1CCN(C(C)C)CC1)n2Cc1cc(-c2ccc(Cl)s2)on1	–	inactive
CC(=O)Nc1cccc(C)c1	–	inactive
O=C(NCCN1CCOCC1)c1ccc(Cl)cc1	–	inactive
CCCCCCCCCCCCCOP(=O)(O)O	–	inactive
CCCC(C)C	–	inactive
Cc1[nH]c(=O)c(C#N)cc1-c1ccc2nccn2c1	–	inactive
CCO	–	inactive
CC(=O)Nc1ccc(OCC(O)CNC(C)C)cc1 (stereo not given)	–	inactive
O=C(NS(=O)(=O)/C=C/c1ccccc1)c1ccc(F)cc1Cl	–	inactive
CCOC(=O)CCCCCCCCC(=O)OCC	–	inactive
CC(C)OC(=O)C(C(=O)OC(C)C)=C1SC=CS1	–	inactive
O=C(CN1CCN(Cc2ccc3c(c2)OCO3)CC1)N1c2ccccc2Sc2ccccc21	–	inactive
CC(=O)Oc1ccc(C(C)=O)cc1	–	inactive
Cc1ccc(C(=O)Oc2ccc(C(O)CNC(C)(C)C)cc2OC(=O)c2ccc(C)cc2)cc1 (stereo not given)	–	inactive
Oc1ccc(Cl)c2cccnc12	–	inactive
CCCCCCCC/C=C\CCCCCCCCOCCO	–	inactive

Compound	activation	outcome
CC(=O)OC(C)c1ccccc1 (stereo not given)	–	inactive
O=S(=O)(Cl)c1c(Cl)cccc1Cl	–	inactive
CCOC(=O)CC1(C)OCC(C)O1 (stereo not given)	–	inactive
C1CC(COCC2CO2)CCC1COCC1CO1 (stereo not given)	–	inactive
CCCCCCCCCCC(=O)O	–	inactive
O=C1OCc2ccccc21	–	inactive
CC1(C)C(=O)N(CO)C(=O)N1CO	–	inactive
CCCC(c1cc(C(C)(C)C)c(O)cc1C)c1cc(C(C)(C)C)c(O)cc1C	–	inactive
O=C(O)CNCC(=O)O	0.594% [at 6.97 µM]	–
CCCS(=O)c1ccc2nc(NC(=O)OC)[nH]c2c1 (stereo not given)	–	inactive
O=C(OCc1ccccc1)C(=O)OCc1ccccc1	–	inactive
C/C=C(\C)C#N	–	inactive
Cl[Si](Cl)(c1ccccc1)c1ccccc1	–	inactive
N=C(N)c1ccc(OCCCOc2ccc(C(=N)N)cc2)cc1	–	inactive
COC(=O)C(C)O (stereo not given)	–	inactive
CCc1nccnc1CC	1.62% [at 15.8 µM]	–
C=CC(=O)OCCCCCCCCCC	–	inactive
CO[Si](CCCNc1ccccc1)(OC)OC	–	inactive
CCCCCCCCCCCCCCCCOS(=O)(=O)O	–	inactive
CC(C)(c1ccc(Oc2ccc3c(c2)C(=O)OC3=O)cc1)c1ccc(Oc2ccc3c(c2)C(=O)OC3=O)cc1	–	inactive

System: not listed separately
Test: G protein-coupled receptor (GPCR) small molecule agonists, calcium flux assay: HEK293 wild type cell line counter screen (AID 1920065; calls by dose curve)
Settings: HEK293 WT calcium flux, fluorescence, agonist mode; series mostly up to 57.6 µM
In short: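 Calcium-sensitive dye, loaded 1 h at 37 C into cells cultured 18 h, reports compound-evoked calcium release as fluorescence (Ex/Em 480/540), measured over 3 min. Agonist mode; 15-point titrations, triplicate.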

Compound	activation	outcome
C=CC(=C)CC/C=C(\C)CCC=C(C)C	-1.2% [at 11.8 µM]	–
C[C@H](CCC(=O)O)[C@H]1CC[C@H]2[C@@H]3[C@H](O)C[C@@H]4C[C@H](O)CC[C@]4(C)[C@H]3C[C@H](O)[C@]12C	–	inactive
CC(C)C[P+](C)(CC(C)C)CC(C)C	–	inactive
CCCCCCCCCCCCCCCCCCN(C)C	–	inactive
CCOC(=O)O[C@H](C)OC(=O)c1ccc2c(c1)cc(C(=O)NC1CCN(C(C)C)CC1)n2Cc1cc(-c2ccc(Cl)s2)on1	–	inactive
CC(=O)Nc1cccc(C)c1	–	inactive
O=C(NCCN1CCOCC1)c1ccc(Cl)cc1	–	inactive
CCCCCCCCCCCCCOP(=O)(O)O	–	inactive
CCCC(C)C	–	inactive
Cc1[nH]c(=O)c(C#N)cc1-c1ccc2nccn2c1	–	inactive
CCO	–	inactive
CC(=O)Nc1ccc(OCC(O)CNC(C)C)cc1 (stereo not given)	–	inactive
O=C(NS(=O)(=O)/C=C/c1ccccc1)c1ccc(F)cc1Cl	–	inactive
CCOC(=O)CCCCCCCCC(=O)OCC	–	inactive
CC(C)OC(=O)C(C(=O)OC(C)C)=C1SC=CS1	–	inactive
O=C(CN1CCN(Cc2ccc3c(c2)OCO3)CC1)N1c2ccccc2Sc2ccccc21	–	inactive
CC(=O)Oc1ccc(C(C)=O)cc1	–	inactive
Cc1ccc(C(=O)Oc2ccc(C(O)CNC(C)(C)C)cc2OC(=O)c2ccc(C)cc2)cc1 (stereo not given)	–	inactive
Oc1ccc(Cl)c2cccnc12	–	inactive
CCCCCCCC/C=C\CCCCCCCCOCCO	–	inactive

Compound	activation	outcome
CC(=O)OC(C)c1ccccc1 (stereo not given)	–	inactive
O=S(=O)(Cl)c1c(Cl)cccc1Cl	–	inactive
CCOC(=O)CC1(C)OCC(C)O1 (stereo not given)	–	inactive
C1CC(COCC2CO2)CCC1COCC1CO1 (stereo not given)	–	inactive
CCCCCCCCCCC(=O)O	–	inactive
O=C1OCc2ccccc21	–	inactive
CC1(C)C(=O)N(CO)C(=O)N1CO	–	inactive
CCCC(c1cc(C(C)(C)C)c(O)cc1C)c1cc(C(C)(C)C)c(O)cc1C	–	inactive
O=C(O)CNCC(=O)O	0.144% [at 5.23 µM]	–
CCCS(=O)c1ccc2nc(NC(=O)OC)[nH]c2c1 (stereo not given)	–	inactive
O=C(OCc1ccccc1)C(=O)OCc1ccccc1	–	inactive
C/C=C(\C)C#N	–	inactive
Cl[Si](Cl)(c1ccccc1)c1ccccc1	–	inactive
N=C(N)c1ccc(OCCCOc2ccc(C(=N)N)cc2)cc1	–	inactive
COC(=O)C(C)O (stereo not given)	–	inactive
CCc1nccnc1CC	-0.595% [at 11.8 µM]	–
C=CC(=O)OCCCCCCCCCC	–	inactive
CO[Si](CCCNc1ccccc1)(OC)OC	–	inactive
CCCCCCCCCCCCCCCCOS(=O)(=O)O	–	inactive
CC(C)(c1ccc(Oc2ccc3c(c2)C(=O)OC3=O)cc1)c1ccc(Oc2ccc3c(c2)C(=O)OC3=O)cc1	–	inactive

Reference: PubChem BioAssay (Tox21)
